Hit rate of the full screen: of about 220,000 compounds, about 3,300 (1.5%) were called active. This excerpt belongs to a sample that is enriched for actives. Values without a mark were called inactive.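 The calls were made as follows: active = compounds that cut the protein-peptide binding signal by more than 50% relative to plate controls in a single-dose test; inactive = the rest.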
What follows are molecules tested against Induced myeloid leukemia cell differentiation protein Mcl-1 (Homo sapiens) (UniProt Q07820) (assay: Mcl-1/Noxa binding inhibitors, primary screen, biochemical, TR-FRET, 1536-well (AID 1022;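 also: His-tagged Mcl-1 with rhodamine Noxa BH3 peptide and terbium anti-His antibody; 0% = Mcl-1 plus Noxa peptide wells and 100% = peptide-only wells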)). Details: TR-FRET Mcl-1/Noxa peptide binding, 2 h; at 21.7 µM; hits give high values.
Induced myeloid leukemia cell differentiation protein Mcl-1 (Homo sapiens), sequence (Q07820 whole entry, looked up): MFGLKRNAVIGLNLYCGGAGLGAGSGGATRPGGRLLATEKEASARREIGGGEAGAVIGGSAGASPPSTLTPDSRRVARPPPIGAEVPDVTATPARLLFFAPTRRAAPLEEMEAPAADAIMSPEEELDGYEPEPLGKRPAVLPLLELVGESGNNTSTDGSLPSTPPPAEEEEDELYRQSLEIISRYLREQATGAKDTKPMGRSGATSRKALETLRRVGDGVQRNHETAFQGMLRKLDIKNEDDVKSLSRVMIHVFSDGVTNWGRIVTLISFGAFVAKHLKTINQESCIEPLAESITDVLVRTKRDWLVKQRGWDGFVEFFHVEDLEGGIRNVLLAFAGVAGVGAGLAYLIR
`O=C(Nc1ccccc1)O/N=C1/CCCc2occc21` showed an inhibition of 6.55%. Molecule `COc1cccc(C2Nc3cccc4cccc(c34)N2)c1` has an inhibition of 34.5%. With `COc1cc2c(cc1O)[C@H](Cc1ccc(Oc3cc(C[C@@H]4NCCc5cc(OC)c(O)cc54)ccc3O)cc1)NCC2` the inhibition was 64.4% (active). With `COc1ccc(OCC(=O)Nc2ccc(N3CCC(C)CC3)cc2)cc1` the inhibition was 5.22%. `N#Cc1c(C(F)(F)F)cc(-c2cccs2)nc1N1CCCCC1` showed an inhibition of -6.66%. `Oc1ccccc1N1CCN(C(=S)NCc2ccccc2)CC1` was tested, and the inhibition was 16.6%. In the case of `CCN(CC)N=Nc1cccc(NC(C)=O)c1`, the inhibition is reported as 52.4% (active). `CCN(/N=C/c1ccccc1)c1cc(=O)n(C)c(=O)[nH]1` was tested, and the inhibition was 21%. With `O=C(Nc1ccc(Cl)cc1)c1ccsn1` the inhibition was 11.5%. In the case of `O=S(=O)(NCCc1csc(-c2ccccc2)n1)c1cccnc1`, the inhibition is reported as -1.4%. Work on `CSc1n[nH]c(=S)n1N` yielded an inhibition of -7.77%. With `Oc1ccc(N2CCN(C(=S)NCc3ccccc3)CC2)cc1` the inhibition was 61.1% (active). Work on `O=C(NCCc1ccccc1)Oc1ccc(Cl)cc1` yielded an inhibition of 7.49%. With `CCC(=O)N1CCCc2ccccc21` the inhibition was -6.7%. For `CCc1nnc(NC(=O)c2sc3nc(C)cc(COC)c3c2N)s1`, the inhibition was 22.4%. `O=C(/C=C/c1ccc(Cl)c([N+](=O)[O-])c1)c1ccc(O)cc1` showed an inhibition of -1.19%. In the case of `CCOC(=O)c1cnc2[nH]c3ccccc3n2c1=O`, the inhibition is reported as 22%. With `O=[N+]([O-])c1cc(Cl)cc(/C=N/NC(=S)Nc2cc(S(=O)(=O)N3CCOCC3)ccc2Cl)c1O` the inhibition was 100% (active). Molecule `CC(C)(C)C(=O)OCc1nc(-c2ccc(O)c(O)c2)cs1` has an inhibition of 46.4%. Work on `COc1ccccc1CNC(=O)Cn1c(=O)oc2cc(Cl)ccc21` yielded an inhibition of -8.08%. With `Cc1ccc(/C=C/C(=O)Nc2cc(S(=O)(=O)N3CCCCCC3)ccc2OCC(F)(F)F)o1` the inhibition was 22.8%. For `Cc1nc(CNS(=O)(=O)c2cc([N+](=O)[O-])ccc2C)cs1`, the inhibition was -0.49%. For `Nc1ccc(-c2nnc(-c3ccc(-c4ccccc4)cc3)o2)cc1`, the inhibition was 65.7% (active). `CC(C)(C)n1cnnc1Sc1ccc([N+](=O)[O-])cn1` was tested, and the inhibition was 2.83%. `O=C(CN1CCN(c2ccc(O)cc2)CC1)Nc1cc(S(=O)(=O)N2CCOCC2)ccc1Cl` gave an inhibition of 49.8%. For `Nn1c(SCc2ccccc2)nnc1C1CCCCC1`, the inhibition was 19.7%. With `CN(C(=O)COC(=O)c1cc(-c2ccco2)nc2ccccc12)C1CCS(=O)(=O)C1` (configuration not stated) the inhibition was 107% (active). In the case of `C/C(=N/Nc1nc(-c2ccccc2)c(CC(=O)O)s1)c1ccccc1`, the inhibition is reported as 55.8% (active). In the case of `COC(=O)c1nc(NC(=O)c2ccc(Cl)cc2)n[nH]1`, the inhibition is reported as -8.02%. `O=C(CCc1ccccc1)Nc1cccc(-c2nnc(-c3ccco3)o2)c1` was tested, and the inhibition was 14.2%. For `C=CCNC(=O)CSc1nc2scc(-c3ccco3)c2c(=O)n1CC=C`, the inhibition was 8.55%. `Cc1ccc(NC(=O)/C(=C/c2ccc([N+](=O)[O-])cc2)NC(=O)c2ccccc2)cc1` showed an inhibition of 3.04%. `Nc1nc(SCc2ccccc2Cl)n[nH]1` gave an inhibition of -21.7%. `Cn1cnc(S(=O)(=O)Nc2ccc3c(c2)OCCO3)c1` gave an inhibition of -2.52%. `COc1ccc(CS(=O)/C(Cl)=C(/Cl)C(=O)Nc2ccc(OC)nc2)cc1` (configuration not stated) showed an inhibition of 43.3%. For `COC(=O)c1sc2[nH]c(=S)n(N)c(=O)c2c1C`, the inhibition was 52.1% (active). With `CCOC(=O)/C=C/CN(C(=O)OC(C)(C)C)S(=O)(=O)N1CC=CC1` the inhibition was -18%. In the case of `O=C(Nc1nnc(SCc2c(Cl)cccc2Cl)s1)c1cccc([N+](=O)[O-])c1`, the inhibition is reported as 27.4%. For `CS(=O)(=O)c1ccc(Cl)c(NC(=O)Nc2ccccc2)c1`, the inhibition was 2.41%. In the case of `O=C(C1=C(O)C(=O)N(c2ncccn2)C1c1cccs1)c1ccco1` (configuration not stated), the inhibition is reported as 55% (active). With `CN(C)CCCNC(=O)c1ccc2[nH]c3ccccc3c2c1` the inhibition was 3.04%. `O=C(COc1ccccc1[N+](=O)[O-])N/N=C/c1ccc[nH]1` gave an inhibition of -5.33%. `CCN(CC)C(=O)CSc1nc2ccccc2o1` was tested, and the inhibition was 7.79%. For `O=[N+]([O-])c1cc(Br)c(O)c(/C=N/Nc2nc3ccccc3s2)c1`, the inhibition was 79.4% (active). Work on `Cc1ccnc(Nc2nc3ccccc3s2)n1` yielded an inhibition of -8.28%. For `COc1ccc(C/C(N)=N/OC(=O)c2ccco2)cc1OC`, the inhibition was 64.8% (active). `COc1ccc(-c2ccc(OC(=O)NC3CCS(=O)(=O)C3)cc2)cc1` (configuration not stated) was tested, and the inhibition was -3.15%. Molecule `CCc1nnc(NC(=O)c2cccc(S(=O)(=O)N(C)c3ccc(OC)cc3)c2)s1` has an inhibition of 10.9%. In the case of `CCNC(=S)N1CCN(CCN=CC2=C(O)CC(C)(C)CC2=O)CC1`, the inhibition is reported as 7.49%. With `CCc1cc(C(=O)c2ccc(OC)cc2)c(NC(=O)CN2CCN(C)CC2)s1` the inhibition was 0.41%. For `CCN1CCN(C(c2cccnc2)c2cc(Cl)c3cccnc3c2O)CC1` (configuration not stated), the inhibition was 34%. `Cc1cccc(COc2ccccc2/C=N/Nc2ccc([N+](=O)[O-])cc2)c1` showed an inhibition of 1.32%. `COc1cc(/C=N/Nc2nc3ccccc3s2)ccc1O` gave an inhibition of 27.8%. `O=C(Nc1n[nH]c(C(F)(F)F)n1)c1cccs1` was tested, and the inhibition was 1.44%. With `CCc1ccc(NC(=O)Cn2nc(C)c([N+](=O)[O-])c2C)cc1` the inhibition was 3.69%. `O=C(CSc1nnc(-c2ccco2)n1Cc1ccccc1)NC(=O)NCc1ccco1` gave an inhibition of 31.8%. With `CCOC(=O)c1c(CC(C)C)csc1/N=C/C1=C(O)CCCC1=O` the inhibition was -5.98%. `S=c1[nH]nc(-c2ccccc2)n1/N=C/c1c[nH]c2ccccc12` was tested, and the inhibition was 13.7%. `Cc1cccc(N=C2NC(=O)/C(=C/c3cn(C)c4ccccc34)S2)c1` was tested, and the inhibition was 4.96%. Work on `CCn1c(-c2cc(OC)ccc2OC)csc1=Nc1c(C)n(C)n(-c2ccccc2)c1=O` yielded an inhibition of 10.7%. In the case of `c1ccc(CSc2nnc(-c3ccco3)n2Cc2ccccc2)cc1`, the inhibition is reported as 53% (active). With `O=C(N/N=C/c1ccc([N+](=O)[O-])o1)c1cccc(S(=O)(=O)N2CCOCC2)c1` the inhibition was 5.84%. With `O=C(Nc1cccc(C(F)(F)F)c1)c1cnccn1` the inhibition was 3.57%. In the case of `COCCOC(=O)c1sc(=S)n(CCOC)c1N`, the inhibition is reported as 51.1% (active). For `COC(C[C@H](O)CC(=O)COCc1ccccc1)OC`, the inhibition was 3.71%. With `O=C(NCc1ccco1)c1nc(-c2ccccc2)n(-c2ccccc2)n1` the inhibition was -7.46%. Work on `CN(C)c1ccc(/C=N\S(=O)(=O)c2ccccc2)cc1` yielded an inhibition of 2.37%. With `COc1cc(/C=N/Nc2nn3cnnc3c3ccccc23)cc(OC)c1OC` the inhibition was 52.5% (active). For `COC(=O)N(NC(=O)C(O)(C(C)C)C(C)C)c1ccccc1`, the inhibition was -6.13%. `C=CCC(Nc1ccccc1)c1cccc(OC)c1OC` (configuration not stated) gave an inhibition of 5.76%. With `O=C(CSc1nnc(-c2ccco2)n1CC1CCCO1)c1ccccc1` (configuration not stated) the inhibition was 5.57%. For `O=C(NCCN1CCOCC1)c1ccc2c(c1)N(Cc1ccc(Cl)cc1)CCS2`, the inhibition was 16.4%. With `CC(=O)Nc1ccc(C(=O)/C=C/c2ccc[nH]2)cc1` the inhibition was 15.7%. With `N#C/C(=C\N1CCOCC1)S(=O)(=O)c1ccc(Cl)cc1` the inhibition was -9.31%. In the case of `Cc1cc(-c2n[nH]c(=S)n2/N=C/c2ccco2)n[nH]1`, the inhibition is reported as 5.82%. `O=C(CSCC(=O)Nc1cccc([N+](=O)[O-])c1)Nc1ccccc1` was tested, and the inhibition was -8.73%. For `COc1ccc2nc(Nc3nc4ccc(NC(C)=O)cc4s3)sc2c1`, the inhibition was 70.9% (active). For `CCCN(CCC)S(=O)(=O)c1ccc(C(=O)NNC(=O)c2cc(OC)c(OC)c(OC)c2)cc1`, the inhibition was 14.9%. Molecule `CCCCCn1c(=O)c(C(=O)OCC)c(Cl)c2ccccc21` has an inhibition of -2.04%. With `CCC(C)N1C(=S)SC(C)(C)C1N(O)C(=O)NC1CCCCC1` (configuration not stated) the inhibition was -0.12%. `COC(=O)c1cc(=O)n(-c2c(Cl)cc(C(F)(F)F)cc2Cl)[nH]1` was tested, and the inhibition was 3.78%. `COc1cccc(C(=O)n2ccc(-c3cccs3)n2)c1` was tested, and the inhibition was 1.68%. With `O=[N+]([O-])c1ccc(N/N=C/c2ccccc2)cc1` the inhibition was 1.75%. For `CCOC(=O)C1C(c2ccc(OC)c(OC)c2)c2c([nH][nH]c2=O)CC1(C)O` (configuration not stated), the inhibition was -16.2%. With `COc1ccc(NC2=CC(=S)NC(C)(C)C2)cc1` the inhibition was 19.2%. `N#Cc1c(N2CCCCC2)nc(N)c2c(N)nc(SCC(=O)O)cc12` was tested, and the inhibition was 57.7% (active). With `CC1=C(C(=O)Nc2ccccc2)C(c2ccco2)C(C#N)=C(SCC(N)=O)N1` (configuration not stated) the inhibition was 5.4%. `Cc1ccc(S(=O)(=O)c2ccc(Cl)cc2)cc1S(=O)(=O)NC(C(=O)O)C(C)C` (configuration not stated) gave an inhibition of 24%. Molecule `COc1ccc(C(=O)C2CCCN(Cc3ccc4nonc4c3)C2)c(C)c1` (configuration not stated) has an inhibition of 0.59%. With `CS(=O)(=O)c1ccc2c(c1)SC1=NC(=O)/C(=C/c3ccco3)C(=N)N12` the inhibition was 103% (active). For `COc1cc(C(F)(F)F)nc2c(Br)c(C(C)(C)C)nn12`, the inhibition was 7.39%. `C=C(C)COc1ccc(-c2nc(N)ncc2-c2ccccc2OC)c(O)c1` gave an inhibition of 19.2%. Molecule `O=C(NCc1cccnc1)Nc1cccc(NC(=O)NCc2cccnc2)c1F` has an inhibition of -1.36%. In the case of `Cc1nnc(SCC(=O)N/N=C/c2cn(-c3ccccc3)nc2-c2ccc(F)cc2)n1-c1ccccc1`, the inhibition is reported as -13.4%. In the case of `O=C(COc1ccc([N+](=O)[O-])cc1)Nc1ccc(N2CCCC2)cc1`, the inhibition is reported as 52.2% (active). For `Cc1cc(C)c(C2C3=C(Nc4c2c(C)nn4-c2ccccn2)c2ccccc2C3=O)c(C)c1` (configuration not stated), the inhibition was 12.5%. In the case of `Cc1cc(C)n(C(=O)c2ccc(C)c(S(=O)(=O)N3CCOCC3)c2)n1`, the inhibition is reported as 72.5% (active).
